Measurements taken from the supplement of paper PMC10849652.
Of roughly 7,900 targets only a part is listed; those with a hit were picked by preference. About 0.6% of all pairs of compound and target were hits.

Compound: O=C(O)c1ccc2c(c1)nc(Nc1cccc(Cl)c1)c1ccncc12 [silmitasertib]
Assay: log2 fold change, soluble protein after heating vs DMSO (PISA); higher = thermal stabilisation; K562 cells, 10 uM, 30 min; active = over 0.2 and 3.5 SD of the protein, either way, in both replicates (recomputed)
In short: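 Values are thermal stability changes relative to control samples and are taken from duplicates. They are stated as log2 fold changes. Before quantification by TMTpro 16plex LC-MS/MS with equalised channel sums, K562 cells at 2×10^6 cells/mL were treated with 10 μM compound for 30 min, heated in aliquots for 3 min across 48°C-58°C, pooled, extracted in PBS with 0.5% NP-40 at 4°C, and centrifuged at 21,000xg for 90 min to give the soluble supernatant.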

Chain of UniProt P12956 (P12956 whole entry, looked up): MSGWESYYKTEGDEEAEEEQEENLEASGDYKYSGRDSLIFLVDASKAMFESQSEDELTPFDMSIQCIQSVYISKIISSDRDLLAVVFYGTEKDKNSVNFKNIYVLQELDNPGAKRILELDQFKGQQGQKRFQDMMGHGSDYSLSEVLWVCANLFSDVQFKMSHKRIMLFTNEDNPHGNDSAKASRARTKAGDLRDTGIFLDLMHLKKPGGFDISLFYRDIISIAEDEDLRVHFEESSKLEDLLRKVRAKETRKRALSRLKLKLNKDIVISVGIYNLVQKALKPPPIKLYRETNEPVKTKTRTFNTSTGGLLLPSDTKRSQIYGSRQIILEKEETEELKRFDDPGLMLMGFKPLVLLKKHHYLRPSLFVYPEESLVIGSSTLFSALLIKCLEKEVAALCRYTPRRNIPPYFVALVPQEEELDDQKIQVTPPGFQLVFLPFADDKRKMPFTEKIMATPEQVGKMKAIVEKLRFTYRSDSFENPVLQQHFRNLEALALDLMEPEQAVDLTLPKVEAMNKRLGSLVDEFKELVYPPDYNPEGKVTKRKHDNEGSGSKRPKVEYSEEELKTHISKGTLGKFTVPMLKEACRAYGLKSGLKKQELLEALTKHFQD
Chain of UniProt Q9H269 (Q9H269 whole entry, looked up): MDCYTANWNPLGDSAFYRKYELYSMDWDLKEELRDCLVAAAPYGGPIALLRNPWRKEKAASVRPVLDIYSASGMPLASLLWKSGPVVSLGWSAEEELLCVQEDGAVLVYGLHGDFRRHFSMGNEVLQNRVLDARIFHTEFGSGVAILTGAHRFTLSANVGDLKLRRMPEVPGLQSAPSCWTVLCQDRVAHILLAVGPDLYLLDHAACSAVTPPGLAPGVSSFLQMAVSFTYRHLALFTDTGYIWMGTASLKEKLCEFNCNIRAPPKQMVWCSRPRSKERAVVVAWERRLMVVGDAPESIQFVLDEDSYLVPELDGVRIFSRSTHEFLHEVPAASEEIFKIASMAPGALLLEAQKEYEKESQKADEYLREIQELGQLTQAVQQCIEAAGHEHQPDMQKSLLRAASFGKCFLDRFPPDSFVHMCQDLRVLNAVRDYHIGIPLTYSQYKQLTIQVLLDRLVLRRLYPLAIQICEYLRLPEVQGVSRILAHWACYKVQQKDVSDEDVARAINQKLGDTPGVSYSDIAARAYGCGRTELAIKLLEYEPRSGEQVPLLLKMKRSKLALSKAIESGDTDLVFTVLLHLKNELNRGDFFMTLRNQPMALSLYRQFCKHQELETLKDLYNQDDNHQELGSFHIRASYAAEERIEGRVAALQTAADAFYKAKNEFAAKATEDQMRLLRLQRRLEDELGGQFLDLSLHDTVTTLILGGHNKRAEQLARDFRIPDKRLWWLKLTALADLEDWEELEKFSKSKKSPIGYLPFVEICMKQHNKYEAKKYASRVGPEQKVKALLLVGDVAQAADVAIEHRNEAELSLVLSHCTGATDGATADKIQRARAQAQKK
Chain of UniProt Q16881 (Q16881 whole entry, looked up): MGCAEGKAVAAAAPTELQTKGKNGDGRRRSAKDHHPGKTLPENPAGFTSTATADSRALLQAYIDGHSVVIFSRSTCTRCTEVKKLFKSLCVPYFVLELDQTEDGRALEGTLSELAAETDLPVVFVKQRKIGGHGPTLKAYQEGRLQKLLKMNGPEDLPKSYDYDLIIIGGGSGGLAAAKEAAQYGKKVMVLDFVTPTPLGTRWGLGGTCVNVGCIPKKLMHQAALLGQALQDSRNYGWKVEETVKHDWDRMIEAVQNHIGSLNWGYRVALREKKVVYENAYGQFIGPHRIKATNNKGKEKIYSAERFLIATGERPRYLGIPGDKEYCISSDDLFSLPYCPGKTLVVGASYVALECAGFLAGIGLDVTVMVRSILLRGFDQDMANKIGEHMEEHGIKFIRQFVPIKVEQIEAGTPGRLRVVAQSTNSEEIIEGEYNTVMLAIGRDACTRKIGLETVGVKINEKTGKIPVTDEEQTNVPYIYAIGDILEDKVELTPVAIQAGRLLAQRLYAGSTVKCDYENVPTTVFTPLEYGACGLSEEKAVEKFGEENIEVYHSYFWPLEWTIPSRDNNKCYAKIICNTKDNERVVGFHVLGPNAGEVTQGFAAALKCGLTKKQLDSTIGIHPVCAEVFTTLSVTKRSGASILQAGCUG
Chain of UniProt Q7L0Y3 (Q7L0Y3 whole entry, looked up): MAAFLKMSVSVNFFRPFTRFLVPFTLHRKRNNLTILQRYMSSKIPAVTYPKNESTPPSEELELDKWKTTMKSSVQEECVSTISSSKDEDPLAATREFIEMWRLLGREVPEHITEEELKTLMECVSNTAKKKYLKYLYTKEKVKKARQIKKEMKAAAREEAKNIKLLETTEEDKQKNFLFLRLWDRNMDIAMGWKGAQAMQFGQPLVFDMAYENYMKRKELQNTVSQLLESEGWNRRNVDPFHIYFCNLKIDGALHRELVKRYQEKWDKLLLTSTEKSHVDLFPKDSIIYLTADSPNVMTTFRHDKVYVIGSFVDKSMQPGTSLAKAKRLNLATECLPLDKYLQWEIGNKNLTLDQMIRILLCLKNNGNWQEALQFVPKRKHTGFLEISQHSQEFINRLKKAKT
Chain of UniProt P68366 (P68366 whole entry, looked up): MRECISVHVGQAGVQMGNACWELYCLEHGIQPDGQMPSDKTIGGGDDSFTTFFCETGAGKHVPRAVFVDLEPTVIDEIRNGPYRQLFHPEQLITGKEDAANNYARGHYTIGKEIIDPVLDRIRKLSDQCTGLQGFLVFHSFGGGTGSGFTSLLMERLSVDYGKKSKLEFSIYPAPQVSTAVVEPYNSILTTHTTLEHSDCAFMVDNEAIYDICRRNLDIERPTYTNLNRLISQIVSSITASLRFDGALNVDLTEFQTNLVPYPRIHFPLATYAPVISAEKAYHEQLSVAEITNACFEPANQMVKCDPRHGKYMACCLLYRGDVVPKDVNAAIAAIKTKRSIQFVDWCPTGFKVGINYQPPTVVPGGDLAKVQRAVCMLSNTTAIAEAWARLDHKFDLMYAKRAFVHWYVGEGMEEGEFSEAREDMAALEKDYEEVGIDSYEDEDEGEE
Chain of UniProt Q53S58 (Q53S58 whole entry, looked up): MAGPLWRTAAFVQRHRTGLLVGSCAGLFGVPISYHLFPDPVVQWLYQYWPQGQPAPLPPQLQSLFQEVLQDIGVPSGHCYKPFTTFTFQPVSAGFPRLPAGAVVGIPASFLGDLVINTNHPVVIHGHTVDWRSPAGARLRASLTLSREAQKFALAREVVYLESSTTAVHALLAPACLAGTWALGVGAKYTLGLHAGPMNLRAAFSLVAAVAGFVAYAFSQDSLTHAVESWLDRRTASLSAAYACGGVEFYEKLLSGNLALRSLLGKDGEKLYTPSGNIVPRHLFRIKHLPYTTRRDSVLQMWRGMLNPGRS
Chain of UniProt Q9H6R7 (Q9H6R7 whole entry, looked up): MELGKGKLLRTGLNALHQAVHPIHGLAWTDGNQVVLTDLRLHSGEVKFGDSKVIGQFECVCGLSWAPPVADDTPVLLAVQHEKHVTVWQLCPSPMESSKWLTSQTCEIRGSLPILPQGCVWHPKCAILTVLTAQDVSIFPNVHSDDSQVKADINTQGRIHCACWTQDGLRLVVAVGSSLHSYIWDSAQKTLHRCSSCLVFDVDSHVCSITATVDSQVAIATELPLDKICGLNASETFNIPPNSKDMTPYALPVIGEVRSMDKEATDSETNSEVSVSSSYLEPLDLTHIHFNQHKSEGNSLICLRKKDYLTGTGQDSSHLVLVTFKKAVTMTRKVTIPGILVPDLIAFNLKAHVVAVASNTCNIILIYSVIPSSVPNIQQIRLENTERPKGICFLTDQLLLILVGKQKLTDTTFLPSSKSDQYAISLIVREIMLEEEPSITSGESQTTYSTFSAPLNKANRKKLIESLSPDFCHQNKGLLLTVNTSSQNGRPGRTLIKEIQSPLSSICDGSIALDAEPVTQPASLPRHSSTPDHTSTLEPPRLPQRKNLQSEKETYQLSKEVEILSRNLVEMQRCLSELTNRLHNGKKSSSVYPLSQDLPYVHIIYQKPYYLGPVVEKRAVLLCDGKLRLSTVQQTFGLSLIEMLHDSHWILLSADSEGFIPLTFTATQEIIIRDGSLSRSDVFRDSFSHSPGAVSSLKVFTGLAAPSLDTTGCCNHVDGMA
Chain of UniProt Q9NP79 (Q9NP79 whole entry, looked up): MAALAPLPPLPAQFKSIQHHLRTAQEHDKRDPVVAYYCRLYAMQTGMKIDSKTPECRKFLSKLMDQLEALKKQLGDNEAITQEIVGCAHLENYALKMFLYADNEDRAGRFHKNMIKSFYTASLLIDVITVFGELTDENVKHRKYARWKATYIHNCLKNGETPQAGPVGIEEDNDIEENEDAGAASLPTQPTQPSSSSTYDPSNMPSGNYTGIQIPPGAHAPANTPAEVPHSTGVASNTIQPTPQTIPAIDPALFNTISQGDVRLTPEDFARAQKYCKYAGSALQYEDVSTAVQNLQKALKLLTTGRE
Chain of UniProt Q9UL33 (Q9UL33 whole entry, looked up): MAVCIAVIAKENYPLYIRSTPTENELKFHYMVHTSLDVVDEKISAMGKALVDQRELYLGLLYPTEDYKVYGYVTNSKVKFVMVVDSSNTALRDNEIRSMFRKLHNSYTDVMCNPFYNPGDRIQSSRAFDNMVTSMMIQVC
Chain of UniProt O60701 (O60701 whole entry, looked up): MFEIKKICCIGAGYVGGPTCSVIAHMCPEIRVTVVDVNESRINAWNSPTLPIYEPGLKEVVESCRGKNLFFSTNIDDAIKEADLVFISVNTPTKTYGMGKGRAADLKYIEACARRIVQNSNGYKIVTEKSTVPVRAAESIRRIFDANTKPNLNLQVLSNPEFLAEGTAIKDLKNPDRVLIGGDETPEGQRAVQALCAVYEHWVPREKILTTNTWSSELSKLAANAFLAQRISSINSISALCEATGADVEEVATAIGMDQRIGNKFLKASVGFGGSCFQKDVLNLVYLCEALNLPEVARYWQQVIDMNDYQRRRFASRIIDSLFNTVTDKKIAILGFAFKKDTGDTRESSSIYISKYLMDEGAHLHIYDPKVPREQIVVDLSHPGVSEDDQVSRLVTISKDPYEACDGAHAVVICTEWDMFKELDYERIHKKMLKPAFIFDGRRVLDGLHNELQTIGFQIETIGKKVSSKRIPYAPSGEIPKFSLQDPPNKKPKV
Chain of UniProt Q8N4H5 (Q8N4H5 whole entry, looked up): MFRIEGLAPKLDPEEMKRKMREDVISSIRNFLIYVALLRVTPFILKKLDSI

log2 fold change, inactive:
TRAPPC2L (UniProt Q9UL33) 0.037, UGDH (UniProt O60701) -0.102, WDR7 (UniProt Q9Y4E6) 0.032, TOMM5 isoform 2 (UniProt Q8N4H5) -0.043, USP7 (UniProt Q93009) -0.028, TYW1 (UniProt Q9NV66) 0.039, UBR2 (UniProt Q8IWV8) 0.061, TMEM161A (UniProt Q9NX61) -0.023, XPNPEP1 isoform 3 (UniProt Q9NQW7) -0.037, XRCC6 (UniProt P12956) 0.026, TNPO2 (UniProt O14787) 0.059, TRMT10C (UniProt Q7L0Y3) -0.026, UHRF1BP1L (UniProt A0JNW5) 0.015, TUBA4A (UniProt P68366) -0.065, USP3 (UniProt Q9Y6I4) 0.019, WBP4 (UniProt O75554) -0.026, VTA1 (UniProt Q9NP79) 0.023, UBE3D (UniProt Q7Z6J8) 0.067, VPS16 (UniProt Q9H269) 0.009, TXNRD1 (UniProt Q16881) -0.036, TMEM177 (UniProt Q53S58) -0.019, WDCP (UniProt Q9H6R7) 0.172, TMEM223 (UniProt A0PJW6) 0.019
